Assay outcomes (PubChem BioAssay)
Compounds with a hit are over-represented: about 14% of the library has one in this group of screens.
LASV entry inh – blocks Lassa virus binding to or entry into cells; Lassa virus pseudotype entry inhibition, cell reporter; Potency, µM (top dose mostly 37.9 µM), for the others: at the top dose activity change, negative = inhibition, hits mostly inhibitors; 300,000 tested, 1.2% active; AID 540256; calls by dose curve; tested in HEK293 cells; also: potency is read from the fitted curve at half-maximal effect; nearly all actives have a fitted effect of over 50% in size
Pf growth 48h – inhibits P. falciparum growth in the first generation, 48 h. P. falciparum luciferase growth in erythrocytes, 48 h. Potency, µM (titrated, usually from 28.7 µM), without a hit: at the top dose activity change, negative = inhibition, most hits filed as inhibitors. 310,000 tested, 5.9% active. AID 504832; also: potency is read from the fitted curve at half-maximal effect
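Cell-based growth assay: transgenic P. falciparum expressing firefly luciferase, cultured in red cells within RPMI 1640 containing 0.5% w/v Albumax, 24 mM bicarbonate and gentamycin. A drop in luciferase activity indicates inhibition.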
HCV inh – blocks hepatitis C virus | Huh7.5.1 HCVcc-Cre infection, luciferase reporter, 44 h | Potency, µM (series often up to 41.8 µM), for the others: at the top dose activity change, negative = inhibition, usual class: inhibitors | 340,000 tested, 3.4% active | AID 651820; also: potency is read from the fitted curve at half-maximal effect
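A cell-based infection assay in which seeded cells (1,000 per well) receive test compound after 4 h, are inoculated with HCVcc-Cre at approximately 0.5 moi, and are incubated 44 h before luminescence detection.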
Pf growth 96h – P. falciparum growth inhibition at 96 hour, primary screen for plastid delayed-death inhibitors. P. falciparum luciferase reporter growth, 96 h. Potency, µM (highest dose often 28.7 µM), inactives show at the highest dose activity change, negative = inhibition, hits mostly inhibitors. 320,000 tested, 6.9% active. AID 504834; also: potency is read from the fitted curve at half-maximal effect
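Plates of compound plus infected erythrocytes (2% hematocrit, 0.05% parasitemia final) incubate 96 hours, 37 C, 5% CO2. Detection reagent added; reduced luminescence from the parasites' luciferase reporter flags inhibition.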
HCMV antiviral – blocks human cytomegalovirus replication; activity change, negative = inhibition, % at 57.5 µM; AID 1259415; 410,000 tested, 4.5% active; HFF cells, HCMV-luciferase reporter, 72 h; stronger effect = lower value; in the data active = activity change below about -60%; inconclusive = no clear call, values can overlap the other calls; inactive = above about -39%
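After 16 h attachment at 37C, HFF cells received test compound and HCMV-luciferase (1 PFU/cell); reporter luminescence read 72 h later, data normalized against buffer-only and known inhibitor Salinomycin.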
MARV entry inh – Marburg virus entry inhibition; Potency, µM (top dose mostly 37.8 µM), without a hit: top-dose activity change, negative = inhibition, actives largely listed as inhibitors; Marburg virus pseudotyped entry inhibition, cell reporter; 300,000 tested, 1.8% active; calls by dose curve; tested in HEK293 cells; also: potency is read from the fitted curve at half-maximal effect
Active calls of the source: *; i = inactive; u = inconclusive; x = no result shown; [ ] = remark or other dose. Unless noted, calls follow the shape of the dose curve; as a rule, active = well fitted inhibition curve with a large enough effect; inconclusive = small, poorly fitted or top-dose-only effect, or another doubt; inactive = no such curve, though single readings can be large or run the other way. % is scaled to controls: 0 for no effect and ±100 for the full control effect.

SMILES | LASV entry inh | Pf growth 48h | HCV inh | Pf growth 96h | HCMV antiviral | MARV entry inh
CCOc1ccc(Nc2oc(-c3ccc(Cl)cc3)nc2C#N)cc1 | 16µM* | 32% | u | 16% | 74 | 7.3µM*
O=C(OC1C[C@H]2CC[C@@H](C1)[N+]21CCCC1)C(O)(c1ccccc1)c1ccccc1 (stereo partly drawn) | x | 6.7µM* | x | 9% | x | x
CC(c1ccccc1)n1c(-c2ccc(C(C)(C)C)cc2)n[nH]c1=S (stereo not drawn) | u | 20% | -8% | 4.7µM* | x | u
O=c1c2ccccc2sc2ccc(C#CC3(O)CCCCC3)cc12 | x | x | u | x | -100* | x
C=C(C)C(=O)N1CC2(CC(c3cccc(NC(=O)CC(c4ccccc4)c4ccccc4)c3)=NO2)C[C@H]1C(N)=O (stereo partly drawn) | x | u | 23% | u | 14 | x
O=C(NC(=S)Nc1cccc2cc(O)ccc12)c1ccccc1Br | 1% | -26% | x | 13µM* | -19 | -28%
N#C[C@@H](C(=O)NC1CCCCC1)c1nc2ccccc2nc1N1CCN(c2ccccc2F)CC1 | x | x | x | x | x | -15%[46.1 µM]
C#CCOCCOCCOCCNc1nc(N2CCN(C(=O)CCCCCCCCCCNC(=O)[C@H]([C@@H](C)CC)n3cc(CCCCN=C(N)N)nn3)CC2)nc(N2CCN(C(=O)CCCCCCCCCCNC(=O)[C@H](CCCCN)n3cc(C)nn3)CC2)n1 | x | 3.7µM* | u | 4.7µM* | x | x
O=C(NC(Cc1c[nH]c2ccccc12)C(=O)O)/C(=C\c1ccccc1)NC(=O)c1ccccc1 (stereo not drawn) | -1%[46.1 µM] | 10% | 10% | 10µM* | -12 | 8%[46.1 µM]
N#Cc1cc(-c2ccc(Cl)cc2)cn(Cc2c(Cl)cccc2Cl)c1=O | -3% | -54% | 4% | -44% | -89* | -1%
COc1ccc(CNC(=O)c2c(-c3c(F)cccc3Cl)noc2C)cc1 | u | -22% | 29% | 9% | -36 | -3%
CCS(=O)(=O)N1Cc2cc(C(=O)NCC3CC3)nc(-c3cccc(-c4cccnc4)c3)c2[C@@H]1CCO | x | x | x | x | -22 | x
COc1ccc(C(C(=O)NC2CCCC2)N(C(=O)c2ccco2)c2ccc3c(c2)OCO3)cc1OC (stereo not drawn) | -2% | u | 3% | u | -75* | -1%
CC(C)C(=O)Nc1nnc(S(=O)(=O)N2CCCc3ccccc32)s1 | x | 11% | 10% | 11% | -6 | x
CC(C)n1cnc2c(N(C)c3cccc(Cl)c3)nc(N(CCO)CCO)nc21 | x | 13µM* | u | 9.3µM* | -4 | x
COc1ccc(N2CCN(CCCn3c(=S)[nH]c4ncccc4c3=O)CC2)cc1 | u | x | -5% | 13µM* | u | 4.1µM*
CC1(C(=O)NS(=O)(=O)c2cccc(OC(F)F)c2)CCN1C(=O)C/C=C/c1ccccc1 (stereo not drawn) | x | x | x | x | 3 | x
N#Cc1cccc(NC(=O)c2cc(C3CCCCN3C(=O)CCCc3ccccc3)on2)c1 (stereo not drawn) | x | x | x | x | -7 | x
CC1C(=O)N2CCCc3cc(NC(=O)C(=O)NCc4ccc5c(c4)OCO5)cc1c32 (stereo not drawn) | -3%[46.1 µM] | 8.3µM* | u | 7.4µM* | 17 | -10%
COc1cccc(NS(=O)(=O)NC(=O)c2cn(C)c3ccccc23)c1 | x | 23% | -17% | 0% | -34 | x
COc1cc(OC)c(NC(=O)N2CC=C(c3c[nH]c4ccccc34)CC2)cc1Cl | -15%[46.1 µM] | x | x | x | u | x
Cc1ccc(-n2c(SCC(=O)Nc3ccc4c(c3)OCCO4)nc3c([nH]c4ccccc43)c2=O)cc1 | -3%[46.1 µM] | x | x | x | 4 | x
CC(C)[C@@H]1CC[C@@H](C)C[C@H]1OC(=O)C[n+]1cc(-c2ccc(Cl)cc2)n2c1CCCCC2 | u | u | -15% | u | -97* | u
O=C1C2C3C=CC(C4CC34)C2C(=O)N1/N=C/c1ccc(-c2ccc(F)cc2[N+](=O)[O-])o1 (stereo not drawn) | -6% | x | u | 4.7µM* | -13 | -26%
COC1=Cc2c(ccc3ccc(=O)oc23)OC1(C)C | -19% | 7.4µM* | u | x | 11 | -26%
SMILES | LASV entry inh | Pf growth 48h | HCV inh | Pf growth 96h | HCMV antiviral | MARV entry inh
COCCN(Cc1cc2cc(C)ccc2n2nnnc12)C(=S)Nc1cccc(C)c1 | -25% | 5.2µM* | 11µM* | -22% | 54 | u
Cc1cccn2c(=O)c(C=C(C#N)C#N)c(N3CCN(c4cccc(Cl)c4)CC3)nc12 | u | 7.4µM* | 16% | u | -23 | -25%[46.1 µM]
COc1ccc(S(=O)(=O)N2CCN(c3ccccc3)CC2)cc1-c1noc(C)n1 | u | x | x | x | u | -11%[46.1 µM]
Cn1cccc1/C=N/n1c(-c2ccc(C(C)(C)C)cc2)n[nH]c1=S | 10µM* | u | u | 53% | u | u
Clc1ccc(-c2cn(-c3ccccc3)c3[n+]2CCS3)cc1 | u | u | -23% | 34%[5.75 µM] | -72* | u
CCn1cc(C(=O)O)c(=O)c2cc(F)c(N3CCN(C(=S)NC(=O)c4ccccc4C)CC3)cc21 | 11% | u | 5% | u | -19 | -15%[46.1 µM]
CCn1c(=O)c2sccc2n2c(CCC(=O)N3CCN(c4ccc(C(C)=O)cc4)CC3)nnc12 | -3%[46.1 µM] | x | x | x | 13 | 3%[46.1 µM]
CCOC(=O)c1c(-c2ccc(C)cc2)csc1NC(=O)c1cc(=O)c2ccc(C)cc2o1 | -4%[46.1 µM] | x | x | x | 11 | 34%[46.1 µM]
Cc1cccc(NC(=O)CSc2cn(CC(=O)N3CCCCCC3)c3ccccc23)c1 | 26%[46.1 µM] | x | x | x | 24 | x
CC(C)(C)c1ccc(NC(=O)c2ccsc2)cc1 | u | u | -25% | -22% | -20 | u
CCCCCN(C(=O)CCC(=O)OCC(=O)NCCc1ccccc1)c1c(N)n(CCCC)c(=O)[nH]c1=O | x | x | x | x | -4 | x
COc1ccc(-c2cn(-c3ccc(Br)cc3)c3[n+]2CCS3)cc1 | -5% | 1µM* | -25% | u | -90* | -25%
COCCNC(=O)Cn1cnc2c(cnn2-c2ccc(C)cc2)c1=O | 0%[46.1 µM] | -1% | 18% | u | 39 | 15%[46.1 µM]
Cc1cccc(NS(=O)(=O)c2ccc(C(=O)NCC3(N4CCCCC4)CCCCC3)cc2)c1C | u | 2.6µM* | u | 0% | -35 | 11µM*
CCN1CCN(c2ccc(S(=O)(=O)N3CCCCC3)cc2NC(=O)COc2ccc(Cl)cc2)CC1 | -6% | 8.3µM* | u | u | 26 | -18%
